Test system: HepG2
Experiment: GSK_TCMDC: Percent inhibition of human HepG2 cell line. Test compounds present at 10uM.
Format: functional

Structure (SMILES) | Inhibition
CN1CCCN(c2ccnc3cc4c(cc23)N(C(=O)c2ccc(Cl)cc2)CC4)CC1.Cl | 0%
COc1ccc2ncc(F)c(CCN3CCC(NCc4ccc5c(c4)CCO5)CC3)c2n1.Cl | 20%
CCOc1cc2c(cc1OCC)C(c1ccc(O)c(Cl)c1)NCC2.Cl (centres undefined) | 6%
O=C(Nc1ccc(-c2cncc(NCCCN3CCCC3)c2)cc1)c1ccccc1 | 0%
Cl.N=C(NCCc1ccc(Cl)c(Cl)c1)c1ccc2ccccc2c1 | 60%
N#Cc1ccc(N[C@@H](CC2CCCCC2)C(=O)NCc2cc(F)c(F)cc2F)c2ccccc12.O=C(O)C(F)(F)F | 12%
O=C(O)C(F)(F)F.O=[N+]([O-])c1ccc(Oc2ccccc2CNCC2CCN(CC3CCCCC3)CC2)cc1 | 40%
Fc1ccc(C=NN=c2cc[nH]c3ccccc23)cc1 | 21%
Cc1ccc(-c2ccn(Cc3cccc(OCc4ccccc4)c3)n2)cn1.Cc1ccc(-c2ccnn2Cc2cccc(OCc3ccccc3)c2)cn1 | 0%
C=CCNc1cc(-c2ccccn2)nc(-c2ccccn2)n1 | 78%
CN(C)CCOc1ccc(-c2cc(-c3ccc(Cl)c(O)c3)c(-c3ccncc3)o2)cc1.Cl | 39%
CCOc1ccccc1CON1C(N)=NC(N)=NC1(C)C | 66%
COc1cccc2cc(C(=O)N[C@@H](CC(C)C)C(=O)N[C@H](/C=N/N(C)C(=O)OC(C)(C)C)CC(=O)OC(C)(C)C)oc12 | 5%
O=C(N/C(=C/c1cccc([N+](=O)[O-])c1)c1nc2ccccc2[nH]1)c1cccc(Br)c1 | 0%
COc1cccc(NC(=O)c2cc(Br)cc(N3CCN(c4ccncc4)CC3)c2)c1.O=C(O)C(F)(F)F | 30%
c1ccc(CN2CCc3cc4nccc(N5CCNCC5)c4cc32)cc1 | 9%
CN1CCCC(CN2CCN(Cc3ccc(-c4cccc(-c5nc6ccccc6[nH]5)c4)cc3)CC2)C1.O=C(O)C(F)(F)F (centres undefined) | 57%
CCCCNCc1ccc(-c2nc(CN(CCCN3CCN(C)CC3)C(=O)Nc3cccc(Cl)c3)cs2)cc1.O=C(O)C(F)(F)F | 35%
Cc1cc(N(C)CCCN(C)C)nc(Nc2ccc(Cl)cc2)n1 | 7%
O=C(CSc1cccc[n+]1[O-])c1ccc(Cc2ncc(C(F)(F)F)cc2Cl)s1 | 13%
Cc1ccccc1OCCCN1CCN(CC(c2ccc(F)cc2)N2CCN(C(C)C)CC2)CC1.Cl (centres undefined) | 20%
CN(C)CCCOc1ccc(CCNCc2cccc(Oc3ccc(Cl)cc3)c2)cc1.O=C(O)C(F)(F)F | 57%
O=C(Nc1cccc(-c2ccc(CN3CCNCC3)cc2)c1)c1cccc(Cl)c1.O=C(O)C(F)(F)F | 30%
O=C(Nc1ccc(N2CCN(c3ncccc3C(F)(F)F)CC2)nc1)c1cccs1 | 7%
